Measured values as given in PubChem BioAssay (NCI).
About 83,000 compounds went through this panel and 20% of them were active in at least one assay; those are over-represented in the sample as a whole.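 48-hour exposure, single concentration, 96-well plates; percent growth endpoint where 0 means no net growth. Active: below 10.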 Unmarked numbers belong to inactive results.

Test system: UACC-62 melanoma
Test: NCI-60 one-dose screen, 48 h (100 = growth as untreated, 0 = no growth, -100 = all killed)
Details: 10 µM unless noted

Compound	growth [%]
COc1cc(C2=NN(C(C)=O)C(c3cccc(Nc4ccnc5cc(C(F)(F)F)ccc45)c3)C2)cc(OC)c1OC (centres undefined)	69
CC(=O)OC[C@]12CC[C@@H](c3cn(Cc4ccc(Cn5cc([C@@H]6CC[C@]7(COC(C)=O)CC[C@]8(C)[C@H](CC[C@@H]9[C@@]%10(C)CC[C@H](OC(C)=O)C(C)(C)[C@@H]%10CC[C@]98C)[C@@H]67)nn5)cc4)nn3)[C@@H]1[C@H]1CC[C@@H]3[C@@]4(C)CC[C@H](OC(C)=O)C(C)(C)[C@@H]4CC[C@@]3(C)[C@]1(C)CC2	95.8
COc1ccc(/C=C/C(=O)Nc2ncnc3nc[nH]c23)cc1	81.8
COC(=O)c1ccc2c(c1)NC(=O)[C@@H]1CCCN21	94.6
COc1cc(NC(=O)COc2cc(C)nc3ccc(OC)cc23)cc(OC)c1	74.4
CCOC(=O)c1ccc(Nc2ncnc3ccc(NC(=O)c4ccccc4)cc23)cc1	88.9
CCN(CC)CC#CCOC(=O)[C@]1(C)CCC[C@]2(C)[C@H]3C[C@H]4C(C(C)C)=C[C@]3(CC[C@H]21)[C@@H]1C(=O)CCC(=O)[C@@H]14	70.5
N#Cc1c(-c2ccc(F)cc2)nc(N/N=C/c2c[nH]c3ccccc23)nc1N1CCOCC1	61.8
CN1CCN(CC#CCOC(=O)CNC(=O)[C@]23CCC(C)(C)C[C@H]2C2=CC[C@@H]4[C@@]5(C)CC[C@H](O)C(C)(C)[C@@H]5CC[C@@]4(C)[C@]2(C)CC3)CC1	90.3
